Laboratory results published in PubChem BioAssay.
Activity calls are given as the source filed them. Unless noted, no rule for the calls is given here.

Columns and labels:
[1] = HepG2 liver cancer cell viability effects, profiling panel, resazurin fluorescence, 24 h, PK04 Diversity Set (AID 1172); settings: higher = more signal
[2] = basal S. cerevisiae growth modulation, no modifier, primary screen, OD600, strain BY4716, 24 h, basal condition (AID 1173); settings: OD600, 24 h, higher = more signal, called active from +8 up or from −8 down
[3] = MM1S myeloma cell viability, profiling panel, resazurin fluorescence, basal, 24 h, PK04 Diversity Set (AID 1174); settings: higher = more signal, called active from +8 up or from −8 down;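 also: MM1S multiple myeloma cell line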
[4] = target: Dihydroorotate dehydrogenase (quinone), mitochondrial (Plasmodium falciparum (isolate 3D7)) (UniProt Q08210); assay: PfDHODH enzyme inhibitors, primary screen, biochemical, C-terminal His tag, absorbance 600 nm (AID 1175); settings: DCIP absorbance 600 nm, higher = more signal, called active from +8 up or from −8 down;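 also: recombinant parasite enzyme with a five histidine tag at its C terminus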
[5] = P. aeruginosa biofilm formation inhibitors, primary screen, strain PAO1, LB-PBS medium, absorbance 600 nm (AID 1176); settings: P. aeruginosa PAO1 growth/biofilm, A600, 12 h; higher = more signal
[6] = S. cerevisiae RM11-1a growth modifiers, primary screen, strain RM11-1a, OD600, basal, 24 h (AID 1177); settings: OD600, 24 h, higher = more signal, called active from +8 up or from −8 down;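 also: cultures grown under basal conditions with no added stressor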
[7] = E. coli acrAB mutant growth effects, primary screen, E. coli filamentation inducers, strain DRC39, OD650, 24 h (AID 1178); settings: higher = more signal, called active from +8 up or from −8 down;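 also: growth measured as culture turbidity by optical density at 650 nm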
[8] = E. coli acrAB mutant growth effects, primary screen, E. coli filamentation inducers, strain DRC39, OD650, 48 h (AID 1179);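 also: screen aims at cell division blockers that make cells filament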; settings: E. coli DRC39 delta-acrAB growth, higher = more signal, called active from +8 up or from −8 down
[9] = RPMI8226 myeloma cell viability, profiling panel, resazurin fluorescence, basal, 24 h, PK04 Diversity Set (AID 1180); settings: higher = more signal;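 also: RPMI8826 multiple myeloma cell line at 5000 cells per well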
[10] = target: E3 ubiquitin-protein ligase XIAP (Homo sapiens) (UniProt P98170); assay: XIAP binders, primary screen, biophysical, small-molecule microarray, fluorescence 635 nm (AID 1181); settings: small-molecule microarray binding, higher = more signal;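 also: score merges 667 nm emission and signal to noise over triplicate slides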
[11] = system: XIP peptide (Xip251-270) binding; assay: small-molecule binders of XIP peptide, primary screen, biochemical, small-molecule microarray, fluorescence 635/667 nm, 0.1 µg/mL protein (AID 1182); settings: fluorescent protein binding, 635 nm, higher = more signal, called active from +8 up or from −8 down
[12] = system: XIP peptide (Xip251-270); assay: small-molecule binders of XIP peptide, primary screen, biochemical, small-molecule microarray, fluorescence 635/667 nm, 0.5 µg/mL protein (AID 1183); settings: small-molecule microarray binding, fluorescence 635 nm; higher = more signal
[13] = Plasmodium falciparum growth inhibition, primary screen, strain 3D7, DAPI fluorescence, 100 nL (AID 1184);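 also: parasites grown inside human red blood cells in medium with human serum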; settings: P. falciparum 3D7 growth, 3 d, higher = more signal
[14] = target: Homeobox protein Hox-A13 (Mus musculus) (UniProt Q62424); assay: inhibitors of HoxA13-DNA binding, primary screen, biochemical, fluorescence polarization, labeled oligonucleotide (AID 1185); settings: 15 min, higher = more signal, called active from +8 up or from −8 down
[15] = inhibitors of hydroxyurea-induced Chk1 phosphorylation, primary screen, imaging, HeLa, phospho-Chk1 antibody, percent positive cells (AID 1186); settings: hydroxyurea-induced phospho-Chk1 immunofluorescence imaging, higher = more signal
[16] = inhibitors of hydroxyurea-induced Chk1 phosphorylation, primary screen, imaging, HeLa, phospho-Chk1 nuclear intensity (AID 1187); settings: hydroxyurea-induced phospho-Chk1 immunofluorescence imaging, higher = more signal

Sequence of E3 ubiquitin-protein ligase XIAP (Homo sapiens) (P98170 whole entry, looked up): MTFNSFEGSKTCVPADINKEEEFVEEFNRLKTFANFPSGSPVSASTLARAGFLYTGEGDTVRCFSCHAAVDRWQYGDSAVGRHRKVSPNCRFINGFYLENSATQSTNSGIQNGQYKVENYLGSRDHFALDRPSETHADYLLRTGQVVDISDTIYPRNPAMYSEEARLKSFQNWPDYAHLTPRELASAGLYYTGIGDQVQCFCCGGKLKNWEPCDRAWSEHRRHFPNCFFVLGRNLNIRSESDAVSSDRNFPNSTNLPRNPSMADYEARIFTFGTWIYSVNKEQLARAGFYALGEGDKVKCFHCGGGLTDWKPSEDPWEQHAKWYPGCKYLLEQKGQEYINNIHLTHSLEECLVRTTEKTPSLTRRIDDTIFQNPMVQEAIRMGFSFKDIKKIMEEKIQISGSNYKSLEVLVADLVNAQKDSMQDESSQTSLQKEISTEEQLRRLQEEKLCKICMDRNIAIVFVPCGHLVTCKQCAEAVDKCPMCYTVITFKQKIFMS
Sequence of Dihydroorotate dehydrogenase (quinone), mitochondrial (Plasmodium falciparum (isolate 3D7)) (Q08210 whole entry, looked up): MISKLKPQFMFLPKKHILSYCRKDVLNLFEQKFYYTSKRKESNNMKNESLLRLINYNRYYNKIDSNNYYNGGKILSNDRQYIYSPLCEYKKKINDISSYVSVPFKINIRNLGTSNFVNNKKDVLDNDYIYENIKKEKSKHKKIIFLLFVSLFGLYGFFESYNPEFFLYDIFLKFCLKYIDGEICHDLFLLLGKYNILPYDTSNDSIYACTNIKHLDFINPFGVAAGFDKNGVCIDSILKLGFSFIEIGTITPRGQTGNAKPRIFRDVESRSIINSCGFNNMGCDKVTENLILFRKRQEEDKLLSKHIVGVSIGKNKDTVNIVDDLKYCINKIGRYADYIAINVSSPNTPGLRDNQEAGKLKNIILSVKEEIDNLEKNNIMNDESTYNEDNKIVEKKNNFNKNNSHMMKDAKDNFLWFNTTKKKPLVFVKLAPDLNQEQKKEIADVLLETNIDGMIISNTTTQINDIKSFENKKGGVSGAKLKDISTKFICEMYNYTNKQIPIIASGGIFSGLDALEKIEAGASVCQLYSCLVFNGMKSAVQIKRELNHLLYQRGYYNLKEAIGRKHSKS
Sequence of Homeobox protein Hox-A13 (Mus musculus) (Q62424 whole entry, looked up): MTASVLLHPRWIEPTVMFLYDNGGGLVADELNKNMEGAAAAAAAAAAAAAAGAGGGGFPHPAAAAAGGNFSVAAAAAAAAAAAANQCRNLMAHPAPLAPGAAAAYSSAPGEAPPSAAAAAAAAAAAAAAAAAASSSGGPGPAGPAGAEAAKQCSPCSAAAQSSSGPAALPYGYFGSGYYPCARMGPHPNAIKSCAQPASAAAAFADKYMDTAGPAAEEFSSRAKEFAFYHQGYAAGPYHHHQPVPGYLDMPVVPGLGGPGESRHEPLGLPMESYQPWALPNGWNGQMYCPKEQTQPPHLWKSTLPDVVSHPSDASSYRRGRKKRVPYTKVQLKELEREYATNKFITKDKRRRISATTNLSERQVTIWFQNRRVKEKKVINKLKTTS

SMILES	z-score [1]	z-score [2]	z-score [3]	composite z-score [4]	z-score [5]	z-score [6]	z-score [7]	z-score [8]	z-score [9]	composite z-score [10]	composite z-score [11]	composite z-score [12]	z-score [13]	z-score [14]	z-score [15]	z-score [16]
O=C1OCCC/C=C\[C@H]2OC34C=CCN(CCN5CCOCC5)C(=O)[C@H]3N(CCCO)C(=O)[C@@H]4C12 (stereo partly drawn)	-0.0764	-0.314 (inactive)	-0.146 (inactive)	-0.053 (inactive)	-0.525 (inactive)	-1.22 (inactive)	-0.0395 (inactive)	-0.125 (inactive)	0.125	0.138	0.976 (inactive)	-1.17	0.211	-6.44 (inactive)	0.697 (inactive)	0.826 (inactive)
COc1ccc(C(=O)Nc2ccc(CN3C(=O)[C@@]4(O[C@@H](CC(=O)N5CCC[C@H]5CO)[C@H]([Si](C)(C)c5ccc(OC)cc5)[C@H]4C)c4ccccc43)cc2)cc1	0.294	-0.871 (inactive)	-0.675 (inactive)	-6.57 (inactive)	1.58 (inactive)	0.515 (inactive)	1.28 (inactive)	1.26 (inactive)	-0.677	0.0774	0.135 (inactive)	0.703	-0.183	-3.33 (inactive)	-0.0567 (inactive)	0.829 (inactive)
CCCC[C@H]1OB(O)C[C@H]2C1=C(COc1ccccc1)C[C@H]1C(=O)N(C)C(=O)[C@H]12	-0.0384	-2.57 (inactive)	-0.508 (inactive)	-0.514 (inactive)	-0.0946 (inactive)	-0.798 (inactive)	-0.121 (inactive)	-0.316 (inactive)	-0.59	-0.031	-0.146 (inactive)	-0.544	1.68	-4.62 (inactive)	-0.267 (inactive)	0.201 (inactive)
COc1cc2c(cc1O)C(C1CC1)N(Cc1cc3c(cc1Br)OCO3)CC2 (stereo not drawn)	-1.94	-2.67 (inactive)	-3.63 (inactive)	-1.55 (inactive)	0.571 (inactive)	0.698 (inactive)	-1.2 (inactive)	-1.71 (inactive)	-3.52	0.0761	0.411 (inactive)	0.479	-2.44	-5.54 (inactive)	-0.174 (inactive)	0.285 (inactive)
O=C1OCCC/C=C\[C@H]2OC34C=CCN(Cn5nnc6ccccc65)C(=O)[C@H]3N(CCCCCCO)C(=O)[C@@H]4C12 (stereo partly drawn)	1.14	-1.45 (inactive)	0.651 (inactive)	-0.332 (inactive)	1.07 (inactive)	-1.16 (inactive)	1.09 (inactive)	1.18 (inactive)	0.598	-0.203	-0.0221 (inactive)	-0.0976	-0.395	-4.38 (inactive)	-0.471 (inactive)	0.832 (inactive)
C=CCOC(=O)[C@H]1[C@@H]2C(=O)O[C@@H](c3ccccc3)[C@@H](c3ccccc3)N2[C@@H](c2ccc(OCCOC(=O)[C@H]3C[C@H]4C(=O)N5CCC[C@H]5C(=O)N4[C@H]3c3ccc(O)cc3)cc2)[C@]12C(=O)Nc1ccc(I)cc12	-0.495	-1.03 (inactive)	-0.941 (inactive)	-1.73 (inactive)	2.43 (inactive)	-0.632 (inactive)	-0.651 (inactive)	-1.05 (inactive)	-0.215	2.8	2.85 (inactive)	0.84	-1.28	0.622 (inactive)	-0.187 (inactive)	0.366 (inactive)
CC(C)(C)OC(=O)CC[C@]1(C(=O)O)N=C(c2ccc(OCCCO)cc2)O[C@H]1c1ccccc1N=[N+]=[N-]	0.144	-0.278 (inactive)	-1.32 (inactive)	-0.533 (inactive)	0.286 (inactive)	-0.715 (inactive)	0.0508 (inactive)	0.49 (inactive)	0.056	0.0989	1.25 (inactive)	0.907	-0.164	-5.39 (inactive)	0.0751 (inactive)	-0.136 (inactive)
COC(=O)[C@@]1(Cc2ccccc2)[C@H]2c3cc(C(=O)N(C)C)n(CCSCCO)c3C[C@H]2CN1C(=O)c1ccccc1	-0.821	0.319 (inactive)	-0.345 (inactive)	-0.394 (inactive)	0.15 (inactive)	0.152 (inactive)	-0.976 (inactive)	-0.68 (inactive)	-0.151	0.212	0.115 (inactive)	0.443	-0.522	-4.76 (inactive)	0.585 (inactive)	0.248 (inactive)
CCOC(=O)C[C@H]1[C@H](OC(=O)c2cc3ccccc3oc2=O)[C@@H](NC(=O)Cc2ccc(OC)cc2)c2cc(OCCCO)ccc2N1C(=O)c1ccccc1	-1.1	-2.06 (inactive)	-0.218 (inactive)	-2.42 (inactive)	-0.329 (inactive)	0.0296 (inactive)	-0.682 (inactive)	-0.784 (inactive)	-1.22	0.0997	0.48 (inactive)	0.853	-1.9	-2.46 (inactive)	0.907 (inactive)	0.546 (inactive)
CN(C)CCCC[C@@H]1NC(=O)[C@H]2C[C@@H](C(=O)NCCCCCNC(=O)CS)[C@@H](c3cccc(OCCO)c3)N2C1=O	0.373	-0.646 (inactive)	-0.212 (inactive)	-0.286 (inactive)	0.643 (inactive)	-0.569 (inactive)	-0.197 (inactive)	-0.32 (inactive)	-0.421	-0.244	1.2 (inactive)	0.567	-0.103	-3.25 (inactive)	-0.244 (inactive)	-0.144 (inactive)
C[C@]1(C(=O)NC2CC2)c2ccccc2C(=O)N(Cc2cc(C(F)(F)F)cc(C(F)(F)F)c2)[C@H]1c1ccc(CO)cc1	0.546	-0.66 (inactive)	0.43 (inactive)	0.262 (inactive)	-0.506 (inactive)	0.558 (inactive)	1.11 (inactive)	0.833 (inactive)	0.367	-0.0646	1.56 (inactive)	0.849	-0.895	-3.26 (inactive)	-0.66 (inactive)	-0.479 (inactive)
C[N+](C)(C)CCCC[C@@H]1NC(=O)[C@@H]2C[C@H](C(=O)NCCCCCN)[C@H](c3cccc(OCCO)c3)N2C1=O	-0.85	-0.749 (inactive)	-1.23 (inactive)	-0.76 (inactive)	0.131 (inactive)	0.527 (inactive)	0.0148 (inactive)	0.597 (inactive)	0.0758	0.191	-0.442 (inactive)	0.572	0.137	-3.6 (inactive)	-0.86 (inactive)	-0.231 (inactive)
CN(C)CCCNC(=O)[C@@]1(c2ccc([N+](=O)[O-])cc2)CC(=O)N(C2CCCCC2)[C@@H]1c1ccc(CO)cc1	-0.252	-1.59 (inactive)	-0.0665 (inactive)	0.456 (inactive)	-0.177 (inactive)	-0.0078 (inactive)	0.328 (inactive)	-0.16 (inactive)	-0.155	-0.0073	-0.209 (inactive)	-0.0124	-1.11	-0.842 (inactive)	-0.196 (inactive)	-0.495 (inactive)
Cc1ccc(S[C@]2(C(=O)NCC(C)C)CC(=O)N(Cc3cc(C(F)(F)F)cc(C(F)(F)F)c3)[C@@H]2c2ccc(CO)cc2I)cc1	-0.0295	-3.38 (inactive)	-2.99 (inactive)	-0.83 (inactive)	-0.522 (inactive)	-1.19 (inactive)	-0.155 (inactive)	-0.586 (inactive)	-2.27	-0.17	0.861 (inactive)	0.569	-0.433	-2.28 (inactive)	0.208 (inactive)	0.473 (inactive)
C=CCN1C(=O)[C@@]2(O[C@@H](CCO)[C@H]([Si](C)(C)c3ccc(OC)cc3)[C@H]2C)c2cc(NC(=O)c3ccc(OC)cc3)ccc21	-2.49	-1.77 (inactive)	-3.52 (inactive)	-1.21 (inactive)	1.53 (inactive)	1.69 (inactive)	1.22 (inactive)	0.586 (inactive)	-4.92	-0.154	0.574 (inactive)	0.208	-2.77	-4.58 (inactive)	-0.176 (inactive)	0.416 (inactive)
[N-]=[N+]=NCc1ccccc1[C@@H]1OC(c2ccc(OCCCO)cc2)=N[C@]1(Cc1ccccc1N=[N+]=[N-])C(=O)N1CCOCC1	-0.54	-0.532 (inactive)	-1.21 (inactive)	-0.52 (inactive)	0.727 (inactive)	0.602 (inactive)	-0.38 (inactive)	-0.265 (inactive)	-1.64	0.358	0.129 (inactive)	0.706	-2.03	-2.15 (inactive)	0.0823 (inactive)	0.515 (inactive)
CC(=O)NCCCC[C@@H]1NC(=O)[C@@H]2C[C@H](C(=O)NCCCCN(C)C)[C@H](c3cccc(OCCO)c3)N2C1=O	1.03	0.108 (inactive)	-0.721 (inactive)	-0.446 (inactive)	-0.875 (inactive)	0.0173 (inactive)	0.374 (inactive)	0.313 (inactive)	0.507	-0.404	0.172 (inactive)	0.237	-0.363	-1.75 (inactive)	-0.281 (inactive)	-0.0329 (inactive)
COCCCN1C(=O)[C@@]2(Cc3ccccc31)c1ccccc1C(=O)N(Cc1ccccc1C(F)(F)F)[C@H]2c1ccc(CO)cc1	0.0531	0.947 (inactive)	-0.0554 (inactive)	-20.2 (active)	4.64 (inactive)	-0.305 (inactive)	0.0576 (inactive)	-0.297 (inactive)	0.0241	-0.0373	-0.219 (inactive)	0.55	-0.698	-0.825 (inactive)	0.25 (inactive)	0.49 (inactive)
